This is one part of a sample in which hits are shown more often than they occur.
S aureus helic = blocks Staphylococcus aureus DNA helicase. purified S. aureus helicase, fluorescence unwinding assay. inhibition, % (concentration not given with the values). 120,000 tested, 0.05% active; in the data active = inhibition above about 25%, passing the limit was not always enough;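 note: 0% = mean of negative control wells and 100% = mean of positive control wells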
Sa growth 42C = S. aureus growth inhibition. relative growth, % (concentration not given with the values). AID 720641. 170,000 tested, 0.53% active. S. aureus RN4220 growth, OD600, 20 h, 42 °C; stronger effect = lower value;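 active = relative growth at most 50% at the other temperature and 20+ points below 30 °C, or under 10% at both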
Starred values were filed as active, the others as inactive; . = no result given.

SMILES	S aureus helic	Sa growth 42C
CO[C@H]1C[C@H](O[C@H]2[C@H](C)[C@@H](O[C@@H]3O[C@H](C)C[C@H](N(C)C)[C@H]3OC(C)=O)[C@@H](C)C[C@@]3(CO3)C(=O)[C@H](C)[C@@H](OC(C)=O)[C@@H](C)[C@@H](C)OC(=O)[C@@H]2C)O[C@@H](C)[C@@H]1OC(C)=O	.	3.7*
O=C(Nc1noc2ccccc12)c1c(F)cccc1F	.	108.6
Cc1ccc(/C=C2\CCCC(CN(C)C)C2=O)cc1 (stereo not given)	.	-0.2*
Cc1ccc(-c2c(CN3CCN(C)CC3)csc2C)cc1	-10.0	6.2*
CCOC(=O)c1[nH]c(C)c(CCC(=O)NCc2cccc(Cl)c2)c1C	.	109.0
COc1nc(OC)nc(N2CCN(c3cc(C)ccc3C)CC2)n1	7.0	91.7
O=Cc1c(O)c2ccccc2c2ccccc12	-2.0	9.1*
Oc1ccc(N=Cc2ccccc2O)cc1	-4.0	91.7
CN(C)S(=O)(=O)c1ccc(C(=O)NC(=O)CSc2ccccc2)cc1	-12.0	.
Cn1c(=N)n(CC(=O)c2ccc(-c3ccccc3)cc2)c2ccccc21	8.0	117.4
Cc1cccc(CS(=O)(=O)c2ncc(Cl)c(C(=O)NCc3ccccc3)n2)c1	.	1.6*
O=C(CC(=O)c1ccccc1O)c1ccc(Cl)cc1	-2.0	1.1*
OC(c1ccccc1)c1ccc2c(c1)c1c3n2CCNC3CCC1 (stereo not given)	-2.0	87.0
O=c1cc(C(F)(F)F)[nH]c2ccc(Br)cc12	.	25.5
O=C(CSc1nc(-c2ccccc2F)nc2cc(=O)[nH]n12)Nc1cccc(C(F)(F)F)c1	.	2.8*
COC(=O)c1c2c(n3ccccc13)C(=O)c1ccccc1C2=O	-65.0	.
CCC(=O)NC(c1ccco1)c1cc(Cl)c2cccnc2c1O (stereo not given)	5.0	71.7
CN(C)C(=O)c1cn(-c2ccccc2)nc1-c1cccs1	-14.0	80.6
O=C1OC(c2ccccc2)=C/C1=C/c1ccccc1	.	-0.6*
O=c1[nH]c(=O)c2nc3cc(C(F)(F)F)ccc3nc2[nH]1	-98.0	2.5*
Cc1conc1NC(c1cccs1)c1ccc2cccnc2c1O (stereo not given)	11.0	3.1*
CCCc1ccc(S(=O)(=O)N2CCNCC2)cc1	-3.0	103.2
Cc1ccc(NC(=O)c2snnc2C)cc1	12.0	99.2
CCOC(=O)c1c(-c2cccs2)csc1NC(=O)c1ccccc1	6.0	113.9
N#Cc1ccc(CSc2nc3ccc(Cl)cc3[nH]2)cc1	6.0	64.8
SMILES	S aureus helic	Sa growth 42C
CCc1ccc(NC(=O)CC2C(=O)OCCN2CC)cc1 (stereo not given)	.	47.1
CCOC(=O)c1c(NC(=O)COc2cccc(C(F)(F)F)c2)sc2c1CCC(C)C2 (stereo not given)	.	96.5
CN(CCC#N)C(=O)c1cc2cccnc2n(Cc2ccccc2)c1=O	5.0	85.0
CN(C)S(=O)(=O)c1ccc(=O)n(CC(=O)NCC2COc3ccccc3O2)c1 (stereo not given)	-11.0	98.9
Nc1ccc2c(c1)ncn2C1CCCCC1	7.0	87.2
CC1CCCCN1S(=O)(=O)c1ccc(C(=O)Nc2nnc(C3CC3)o2)cc1 (stereo not given)	17.0	0.0*
COC(=O)c1cn(-c2ccccc2)nc1-c1cccs1	-5.0	18.4*
O=C(Oc1ccccc1)c1c(-c2ccccc2)nnc2ccccc12	.	91.2
CC1CCCCN1C(=O)Nc1c[nH]c2ccccc12 (stereo not given)	6.0	2.7*
COc1ccc(N2CCN(C(=O)c3nn(C)c4c3CS(=O)(=O)c3ccccc3-4)CC2)cc1	.	109.7
COc1cc2c3nc4n(c(=O)c3n(C)c2cc1OC)CCS4	49.0*	97.8
CN(C)c1ccc(/C=C2\CCC(C3CCCC3)C2=O)cc1 (stereo not given)	3.0	95.1
CS(=O)(=O)c1ccccc1-c1nnc(NC(=O)c2ccc3c(c2)OCCO3)o1	.	73.8
Cc1nn(-c2ccccc2)c(C)c1C(=O)Oc1ccccc1	.	112.7
CC1CN(Cn2nc(-c3ccc4c(c3)OCO4)oc2=S)CC(C)O1 (stereo not given)	-11.0	79.5
Cn1nnnc1SCC1=C(C(=O)O)N2C(=O)C(NC(=O)C(O)c3ccccc3)C2SC1 (stereo not given)	.	-0.5*
CO[C@H]1/C=C/O[C@@]2(C)Oc3c(C)c(O)c4c(O)c(c(/C=N/N5CCN(C)CC5)c(O)c4c3C2=O)NC(=O)/C(C)=C\C=C\[C@H](C)[C@H](O)[C@@H](C)[C@@H](O)[C@@H](C)[C@H](OC(C)=O)[C@@H]1C	.	1.6*
Cc1cccc(NC(=O)c2c(NC(=O)C(F)(F)F)sc3c2CCCCC3)c1	.	34.8
Cc1cc(NC(=O)COc2coc(CN3CCc4ccccc4C3)cc2=O)no1	-12.0	86.8
CCN(CC)CCCNc1nc2cc(OC)c(OC)cc2c2nc(-c3ccccc3)nn12	74.0*	104.4

Screens: PubChem BioAssay, ICCB-Longwood Screening Facility, Harvard Medical School
